# Reference: publication PMC5540273 (PLoS ONE, 2017)
# What was measured:
# [1] = tested on: RPS6KA5(Kin.Dom.2-C-terminal)
# [2] = tested on: T1, RSK1(Kin.Dom.2-C-terminal)
# T1 construct: gene RPS6KA1
# [3] = tested on: T2, RSK2(Kin.Dom.2-C-terminal)
# T2 construct: gene RPS6KA3
# [4] = tested on: T3, RSK3(Kin.Dom.2-C-terminal)
# T3 construct: gene RPS6KA2
# SNARK = tested on: T4, SNARK
# T4 construct: gene NUAK2
# 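Further: kd values determined as follow-up on hits from a single-replicate KINOMEscan panel screen.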
smiles,measurement,setting,value
Cc1cccc(-c2cc(Nc3ccncc3)c3ccccc3n2)n1 [GSK223675],Kd,[1],> 10 µM
Cc1ccccc1-n1cnc2c(N)ncnc21 [SKF-97510],Kd,[2],> 10 µM
Nc1nc(-c2nccs2)c(-c2ccnc3ccccc23)s1 [GW693542],Kd,[3],> 10 µM
CS(=O)(=O)c1ccc(-c2c(-c3ncn[nH]3)sc(N3CCOCC3)c2C#N)cc1,Kd,[4],> 10 µM
COc1cc2ncn(-c3cc(OCC4CCCO4)c(C(N)=O)s3)c2cc1OC (centres unmarked) [GSK204607],Kd,SIK2,> 10 µM
CC1=C(C(=O)Nc2cc3cn[nH]c3cc2F)C(c2ccc(C(F)(F)F)cc2)CC(=O)N1 (centres unmarked) [GSK429286],Kd,SNARK,0.47 µM
Nc1ncnc2[nH]c(-c3ccccc3)nc12 [AH5015],Kd,SNRK,> 10 µM
Cn1cncc1-c1ccc2ncnc(Nc3ccc(OCc4ccccc4)cc3)c2c1 [GW320571],Kd,SNRK,8.7 µM
